Structures are written as SMILES. Compounds without any hit were thinned out: in the full panel of roughly 83,000, 20% have a hit.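 Method: cells in 96-well plates; compound added at one concentration; 48 h incubation; percent growth measured; values under 10 scored active.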 A number with no mark means an inactive call. The source made the active and inactive calls.

The subject of this assay is MDA-MB-468 breast. The assay is described as follows: NCI-60 one-dose screen, 48 h (100 = growth as untreated, 0 = no growth, -100 = all killed). As to conditions: 10 µM unless noted.
Turning to `COc1cc(-c2cc3ncccc3c3nc(N)c4cccnc4c23)cc(OC)c1OC`, the growth is -3.2% (active).
With `CN1CCN(CCCOc2ccc3ncnc(Nc4ccc(Oc5cccc(C(F)(F)F)c5)c(Cl)c4)c3c2)CC1`, the growth is -24.2% (active).
In the case of `O=C1Nc2ccccc2/C1=C\c1ccccc1O`, the growth was 67.4%.
Under `Cc1cc(C(=O)Nc2cc(Oc3ccc4nc(NC(=O)C5CC5)cn4n3)ccc2C)n(C)n1` stands 21%; under `COc1cnc2c(c1)C(=O)c1c-2n(CCCNCCO)c(=O)c2ccncc12`, -23.9% (active).
Take `NC(=O)NNC(=O)c1ccccc1`: the growth was 110%.
`COc1ccc(C(=O)C2C(C#N)C(C#N)C3C=Cc4ccccc4N32)cc1` (stereo not given): the growth was 16.5%.
As for `COc1cc2c(cc1OC)C(Sc1ccc(C)cc1)c1c(nc(N)c(C#N)c1N)O2` (stereo not given), the growth is -46.7% (active).
Regarding `O=C(Nc1ccc(F)cc1)Nc1ccccc1CNc1nc(Nc2ccc(OCCN3CCCC3)cc2)ncc1Cl`, the growth is -44.1% (active).
Turning to `COc1ccc2c(c1)/C(=C/c1cc(OC)c(OC)c(OC)c1)C(=O)N2C`, the growth is 25.9%.
For the compound `N#Cc1c(-c2ccc(F)cc2)nc(N=Nc2c(O)[nH]c3ccc(Cl)cc23)nc1N1CCOCC1`, the growth is 47.1%.
For `CC(C)[C@@H]1NC(=O)[C@]2(C)CSC(=N2)c2ccnc(c2)CNC(=O)C[C@@H](/C=C/CCS)OC1=O`, the growth is 42.7%.
As for `COc1ccc(-c2cc(/C=C/C(=O)c3cc(OC)c(OC)c(OC)c3)[nH]n2)cc1OC`, the growth is -63.8% (active).
For `COc1cc(CO)cc2cc3ccccc3nc12`, the growth is 40.8%.
Take `Clc1ccc(I)c2ccccc12`: the growth was 107%.
Under `Cc1ccc(NCCN2CCCCC2)c2c(=O)c3ccccc3sc12` stands 11.1%; under `CCN(CC)C(=O)CCCCCn1c2ccccc2c2c3c(c4c5ccccc5[nH]c4c21)C(=O)N(O)C3=O`, 51.5%; under `NC(CSC(c1ccccc1)(c1ccccc1)c1ccc(Cl)cc1)C(=O)O` (stereo not given), -6.09% (active).
With `CC#CC(=O)N1CCC[C@H]1c1nc(-c2ccc(C(=O)Nc3ccccn3)cc2)c2c(N)nccn12`, the growth was 59.6%.
As for `COc1ccc(C(=O)Nc2cccc(C3CCc4c(cc(OC)c(OC)c4OC)O3)c2)cc1` (stereo not given), the growth was 12.4%.
For the compound `COc1cccc2c(=O)c3c(sc12)c(NCCN(C)C)nc1ccccc13`, the growth was 12.7%.
As for `CCCCNC(=O)Oc1ccc(/C(=C(/C)Cc2ccc(OC)cc2)c2ccc(OCCN3CCCCCC3)cc2)cc1`, the growth was 69.2%.
Under `COc1cc2cc(Oc3ccc(NC(=O)Nc4cc(C(F)(F)F)cc(C(F)(F)F)c4)cc3)c(C)nc2cc1OCCN1CCOCC1` stands -12% (active); under `Cc1ccc2[nH]cc(-c3nc(-c4cn(C)c5ncccc45)cs3)c2c1`, -0.335% (active).
`CCOC(=O)c1ccc2n1CCCc1cnc(NC(C)=O)nc1-2`: the growth was 96.1%.
With `O=C(N/N=C/c1ccc(O)cc1O)c1cccc(Nc2ccnc(C(F)(F)F)c2)c1`, the growth was 43.1%.
Under `CN(C)CCCOc1ccc(C(=C(c2ccccc2)C2CCCC2)c2ccc(OCCCN(C)C)cc2)cc1` stands -78.9% (active).
As for `CN1CCN(Cc2ccc(NC(=O)c3[nH]ncc3Nc3cc(OC4CCCC4)ncn3)cc2)CC1`, the growth was 16.1%.
Take `Nc1ccc2c(c1)C1(CCC2)NC(=O)NC1=O` (stereo not given): the growth was 97.4%.
Turning to `O=C(Nc1ccccc1Cl)c1cnc2ccc(C3CCNCC3)cn12`, the growth is 63.3%.
As to `CCN(CC)CCS(=O)(=O)CCNc1ccnc2cc(Cl)ccc12`, the growth is -49.2% (active).
In the case of `CN=C(N)N/N=C(\c1ccccc1)c1ccc(Br)cc1` it was 1.8% (active); in that of `O=c1[nH]c(O)c(/C=C2/C=Nc3ccccc32)[nH]1`, 66.1%.
Consider `CN1CCN(CCNc2nccc(-c3c(-c4cccc(O)c4)nc4sccn34)n2)S1(=O)=O`, for which the growth was 79.4%.
As for `N#Cc1nc(-c2ccc(F)cc2)oc1S(=O)(=O)N1CCOCC1`, the growth was 29%.
With `OCCCCCCNc1ncnc2cc(Cl)ccc12`, the growth was 74.1%.
On to `CCN(CC)S(=O)(=O)c1ccc(-c2nc(C(Cl)Cl)nc3cc(-c4ccc(F)cc4)nn23)cc1`, for which the growth was -31.9% (active).
In the case of `O=C1OCC2=C1C(c1ccccc1)c1cc3c(cc1N2CCO)OCO3` (stereo not given) it was 9.26% (active); in that of `CCCCCCCCCCCCCCCCCCOc1ccccc1CC(=O)NCC[N+]1(C)CCCCC1`, 7.37% (active); in that of `CCCCCCCCCCCCCCCCOCCCOP(=O)(O)C1CCCN(O)C1=O` (stereo not given), -7.42% (active).

The record behind these values is PubChem BioAssay (NCI).
